Where “and” joins values, the source holds several entries; their conditions need not be identical. Equal values may be shown once. Screen size: about 3,200 compounds; about 300 (9.4%) showed activity. The full list was thinned out, with actives kept by preference.
Test system: A673/TR/shEF
Assay: cell viability (LOESS-normalised, relative to median of negative controls) (log2 ratio); higher = more viable cells (less compound effect), active = hit call of the paper (over 3 MAD below the median)
Conditions: treatment time: 72 h
Summary of the method: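 For three days, A673/TR/shEF Ewing sarcoma cells in 384-well plates (1,500 per well) were treated with library compounds at two or more concentrations or with DMSO controls, after doxycycline had been added or withheld 24 h beforehand to induce EWS-FLI1 shRNA knockdown. Viability was read by CellTiter-Glo luminescence on an Envision reader. The data were LOESS-corrected per plate, divided by the median of negative controls and log2-transformed.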

[1] = 0.025 µM, library screen: screen1, EWS-FLI1 expression: high (no doxycycline)
[2] = 0.025 µM, library screen: screen1, EWS-FLI1 expression: low (doxycycline-induced shRNA knockdown)
[3] = 0.25 µM, library screen: screen1, EWS-FLI1 expression: high (no doxycycline)
[4] = 0.25 µM, library screen: screen1, EWS-FLI1 expression: low (doxycycline-induced shRNA knockdown)
[5] = 0.25 µM, library screen: screen2, EWS-FLI1 expression: high (no doxycycline)
[6] = 0.25 µM, library screen: screen2, EWS-FLI1 expression: low (doxycycline-induced shRNA knockdown)
[7] = 2.5 µM, library screen: screen1, EWS-FLI1 expression: high (no doxycycline)
[8] = 2.5 µM, library screen: screen1, EWS-FLI1 expression: low (doxycycline-induced shRNA knockdown)
[9] = 2.5 µM, library screen: screen2, EWS-FLI1 expression: high (no doxycycline)
[10] = 2.5 µM, library screen: screen2, EWS-FLI1 expression: low (doxycycline-induced shRNA knockdown)
[11] = 25 µM, library screen: screen1, EWS-FLI1 expression: high (no doxycycline)
[12] = 25 µM, library screen: screen1, EWS-FLI1 expression: low (doxycycline-induced shRNA knockdown)

Measured: cell viability (log2)

O=S(=O)(c1cccc2c(Cl)cccc12)N1CCCNCC1
active: [7] -0.211 | [11] -0.331
inactive: [1] 0.198 | [2] -0.106 | [3] 0.179 | [4] -0.113 | [5] 0.275 | [6] 0.144 | [8] -0.13 | [9] 0.128 | [10] 0.122 | [12] -0.103

CC1CNCCN1S(=O)(=O)c1cccc2cnccc12 (stereo unspecified)
active: [11] -0.155
0.301: [3]
0.354: [1]
inactive: [2] 0.0557 | [4] 0.0236 | [5] 0.145 and 0.204 | [6] 0.0425 and 0.187 | [7] -0.0561 | [8] 0.0655 | [9] 0.0837 and 0.258 | [10] 0.0573 and 0.209 | [12] 0.112

c1cc(CN2CCCNCCNCCCNCC2)ccc1CN1CCCNCCNCCCNCC1
inactive: 0.103 µM, library screen: screen3, EWS-FLI1 expression: high (no doxycycline) 0.00595 | 0.103 µM, library screen: screen3, EWS-FLI1 expression: low (doxycycline-induced shRNA knockdown) 0.0496 | 0.308 µM, library screen: screen3, EWS-FLI1 expression: high (no doxycycline) 0.0705 | 0.308 µM, library screen: screen3, EWS-FLI1 expression: low (doxycycline-induced shRNA knockdown) 0.00482 | 0.926 µM, library screen: screen3, EWS-FLI1 expression: high (no doxycycline) 0.086 | 0.926 µM, library screen: screen3, EWS-FLI1 expression: low (doxycycline-induced shRNA knockdown) 0.0433 | 2.8 µM, library screen: screen3, EWS-FLI1 expression: high (no doxycycline) 0.0246 | 2.8 µM, library screen: screen3, EWS-FLI1 expression: low (doxycycline-induced shRNA knockdown) 0.0244 | 8.3 µM, library screen: screen3, EWS-FLI1 expression: high (no doxycycline) 0.0572 | 8.3 µM, library screen: screen3, EWS-FLI1 expression: low (doxycycline-induced shRNA knockdown) 0.0352 | 25 µM, library screen: screen3, EWS-FLI1 expression: high (no doxycycline) 0.0828 | 25 µM, library screen: screen3, EWS-FLI1 expression: low (doxycycline-induced shRNA knockdown) 0.0617

O=S(=O)(c1cccc2cnccc12)N1CCCNCC1
inactive: [2] -0.0219 | [4] -0.0194 | [8] 0.0781 | [12] 0.0444
0.279: [1]
active: [7] -0.187 | [11] -0.284
0.333: [3]

CC(C)CCC[C@@H](C)[C@H]1CC[C@H]2[C@@H]3CC[C@H]4C[C@H](O)CC[C@]4(C)[C@H]3CC[C@]12C
inactive: [3] 0.14 | [4] 0.0986 | [7] 0.118 | [8] 0.0759

O=C(O)/C=C1/CCCc2ccccc2C1O (stereo unspecified)
inactive: [3] 0.0671 | [4] 0.163 | [5] 0.165 | [6] 0.0537 | [7] 0.139 | [8] 0.187 | [9] 0.071 | [10] 0.0654

CC(=O)O[C@@H]1CC2C(C)(C)[C@H](O)C=C[C@]2(C)C2CC[C@@]3(C)[C@H](c4ccoc4)OC(=O)C4OC43[C@@]21C (stereo partly specified)
inactive: [3] 0.000168 | [4] 0.0262 | [7] 0.0677 | [8] 0.0357

Cc1c(C(=O)O)c(O)cc2c1C(=O)c1c(O)c([C@@H]3O[C@H](CO)[C@@H](O)[C@H](O)[C@H]3O)c(O)c(O)c1C2=O
inactive: [3] 0.057 | [4] 0.112 | [7] 0.0928 | [8] 0.184

Cc1ccc2nc(NC3=NC(CC(=O)O)C(=O)N3)nc(C)c2c1 (stereo unspecified)
inactive: [3] 0.016 | [4] -0.0194 | [7] 0.0679 | [8] -0.193

CCOc1cccc(=O)c2c(C)[nH]c(C)c12
inactive: [3] 0.0528 | [4] 0.134 | [7] 0.0744 | [8] 0.088

CC1=C2C(O)C(=O)OC3CC4C(C)(C)C(=O)CCC4(C)C(CC1)C23C (stereo unspecified)
inactive: [3] 0.149 | [4] 0.0333 | [7] 0.0817 | [8] 0.166

CO/N=C(\C(=O)N[C@@H]1C(=O)N2C(C(=O)O)=C(CSc3nc(=O)c(=O)[nH]n3C)CS[C@H]12)c1csc(N)n1
inactive: [3] 0.112 | [4] 0.0388 | [5] 0.21 | [6] 0.115 | [7] 0.082 | [8] 0.12 | [9] 0.149 | [10] 0.12

CC(=O)Oc1c(Cl)c(C)c2c(c1Cl)OC(=O)c1c(C)c(Cl)c(OC(C)=O)c(Cl)c1O2
inactive: [3] 0.0776 | [4] 0.0649 | [7] 0.0636 | [8] -0.0345

CC1(C)C=Cc2c(cc3occ(-c4ccc5c(c4)OCO5)c(=O)c3c2O)O1
inactive: [4] 0.0822 | [7] 0.0137 | [8] 0.0314
active: [3] -0.098

COc1c(-c2coc3cc4c(cc3c2=O)CC(O)C(C)(C)O4)ccc2c1C=CC(C)(C)O2 (stereo unspecified)
inactive: [3] 0.0473 | [4] 0.0244 | [7] 3e-05 | [8] 0.094

COc1cc2c(cc1-c1coc3c4c(ccc3c1=O)OC(C)(C)C=C4)OCO2
inactive: [3] 0.0979 | [4] 0.0365 | [7] 0.112 | [8] 0.0354

O=c1c(-c2ccc3c(c2)OCO3)coc2cc(O)ccc12
inactive: [3] 0.113 | [4] 0.0865 | [7] 0.149 | [8] -2.91

COc1c2c(cc3occ(-c4ccc5c(c4)OCO5)c(=O)c13)OC(C)(C)C=C2
active: [3] -0.144
inactive: [4] 0.05 | [7] 0.0889 | [8] 0.0736

CC(C)=CCc1c2c(c3occ(-c4ccc(O)c(O)c4)c(=O)c3c1O)C=CC(C)(C)O2
inactive: [3] 0.131 | [4] 0.0868 | [7] 0.0962 | [8] 0.19

COc1cc2c3cc1Oc1c(OC)c(OC)cc4c1C(Cc1ccc(O)c(c1)Oc1ccc(cc1)CC3N(C)CC2)N(C)CC4 (stereo unspecified)
inactive: [3] 0.135 | [4] 0.0489 | [7] 0.126 | [8] -0.0746
